# In the supplement of paper PMC10681739:
# Tests used:
# ETS1 [1] = molecular target: T1, ETS1 (UniProt P14921); assay: ETS1 binding intensity (PBM fluorescence), ETS1 alone (arbitrary fluorescence units); higher = stronger binding; conditions: ETS1 concentration 1 nM; RUNX1 concentration 0 nM
# T1 sequence: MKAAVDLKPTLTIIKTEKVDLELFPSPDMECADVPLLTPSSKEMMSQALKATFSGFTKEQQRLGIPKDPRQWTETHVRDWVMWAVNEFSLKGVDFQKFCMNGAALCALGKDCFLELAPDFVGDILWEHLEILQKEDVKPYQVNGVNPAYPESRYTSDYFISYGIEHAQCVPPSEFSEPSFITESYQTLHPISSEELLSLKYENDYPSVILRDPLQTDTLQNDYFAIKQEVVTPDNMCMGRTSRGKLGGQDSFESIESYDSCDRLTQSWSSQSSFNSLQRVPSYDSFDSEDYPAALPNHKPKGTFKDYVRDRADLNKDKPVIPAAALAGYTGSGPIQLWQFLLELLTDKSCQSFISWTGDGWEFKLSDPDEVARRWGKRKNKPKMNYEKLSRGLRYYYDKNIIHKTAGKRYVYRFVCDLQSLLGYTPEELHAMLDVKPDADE
# RUNX1 [2] = molecular target: RUNX1 (UniProt Q01196); assay: RUNX1 binding intensity (PBM fluorescence), RUNX1 alone (arbitrary fluorescence units); higher = stronger binding; conditions: RUNX1 concentration 2 nM; ETS1 concentration 0 nM
# Protocol: (§1)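 Cooperative gcPBM on 36-bp genomic probes with neighbouring ETS1 and RUNX1 sites. Recombinant human RUNX1 (2 nM) was incubated alone or with ETS1 (25 nM) and detected with anti-RUNX1 antibody plus Alexa488 secondary. Values are medians over 4 replicate spots; the RUNX1+ETS1 data were normalised to the RUNX1-only data. The probes sit in constant array flanks that are not printed.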
# ETS1 [3] = molecular target: T1, ETS1; assay: ETS1 binding intensity (PBM fluorescence) in presence of RUNX1, normalised to ETS1-only experiment (arbitrary fluorescence units); higher = stronger binding; conditions: ETS1 concentration 1 nM; RUNX1 concentration 25 nM
# RUNX1 [4] = molecular target: RUNX1 (UniProt Q01196); assay: RUNX1 binding intensity (PBM fluorescence) in presence of ETS1, normalised to RUNX1-only experiment (arbitrary fluorescence units); higher = stronger binding; conditions: RUNX1 concentration 2 nM; ETS1 concentration 25 nM
# Protocol: as §1
# 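Wherever RUNX1 binding intensity (PBM fluorescence) in presence of ETS1, normalised to RUNX1-only experiment is given: Full-length recombinant human ETS1 or RUNX1 bound to double-stranded 36-bp genomic probes on microarrays, detected by protein-specific primary antibody and Alexa488 secondary, spot fluorescence as median of four replicate spots.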
# 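Wherever RUNX1 binding intensity (PBM fluorescence), RUNX1 alone is given: Full-length recombinant human RUNX1 bound to double-stranded 36-bp genomic probes on a high-density microarray, scored as Alexa488 fluorescence per spot via anti-RUNX1 antibody, median of four replicate spots.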
# Chain of RUNX1 (Q01196 whole entry): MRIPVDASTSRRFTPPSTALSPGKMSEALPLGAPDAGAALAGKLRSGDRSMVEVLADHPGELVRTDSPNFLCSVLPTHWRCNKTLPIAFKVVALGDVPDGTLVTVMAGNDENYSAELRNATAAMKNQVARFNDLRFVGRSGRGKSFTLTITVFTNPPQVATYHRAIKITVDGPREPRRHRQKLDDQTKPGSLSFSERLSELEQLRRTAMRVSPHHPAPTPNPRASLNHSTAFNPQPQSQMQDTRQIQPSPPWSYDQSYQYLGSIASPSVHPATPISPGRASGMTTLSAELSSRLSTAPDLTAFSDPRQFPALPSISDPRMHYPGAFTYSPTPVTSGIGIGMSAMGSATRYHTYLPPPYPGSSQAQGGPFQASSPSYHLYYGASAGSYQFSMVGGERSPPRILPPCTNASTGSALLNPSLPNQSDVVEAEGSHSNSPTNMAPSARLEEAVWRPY
Sequence,ETS1 binding intensity (ETS1 [1]),RUNX1 binding intensity (RUNX1 [2]),ETS1 binding intensity (ETS1 [3]),RUNX1 binding intensity (RUNX1 [4])
CCTCTGAGGCAGGAAGCTGCGGTGAAGTCTGAAGTT,3300,871,11800,2070
CTCTAGAGGCTTCCTGCCCAACCACCAAGAAAAAGC,598,817,668,1180
CACTGCGGAAGCAGTGTAGAGAGGTGGTTATCAGTG,707,784,680,921
ATCTCAACTAGGAAATGTTTTTGTGACCACAAAGGG,620,958,2310,949
AGCCTGGCCTCGGCAGGATGTGGGTGTAGGTCATGC,4780,732,7380,999
GAGCCCAACCGGCATCCGTCGCGGTTGGACGTGGGC,343,761,490,1070
GCTCCGCTTCCGGGAGGCGGGGCTTCTGCGGGTTCC,698,737,2520,1710
GCACTTCCGGAGCCGGGCGTCTACAGACCGCGGCCA,868,804,1050,2190
GCCATGGCCACTTCCTGCTTGTAACCACAGCCCAGA,4430,1210,13200,5520
GTGAACTTCCTCCCCCACTGCCTATTTTTACCGCAG,624,1820,596,3950
CCCCTTAGCACAGGATGTGGTCTTTGCATCTTCATT,4640,1040,7360,2960
GCCGCGCGGAAGCCTCCGCCCTGTGGTTTTGGAGCC,368,1030,993,1530
GGTTTCGCTTCCGGGTTAGGCGGCCGCAGAAGCGTA,947,790,1340,1980
GGTAAAGCAACAGGATGTGGGTGTCTGACTTACAAT,4330,700,6760,1790
CCGGTCCGCTCGCCGGAAATGCGGGCTCTCCTGCCG,8400,815,10400,1240
CAGTCAAGAGGAAATTATAAACCACTGCCTCTTTGA,599,833,744,909
TGTCGTACATTTCCGCCTTGTGGGCACAATCTGATT,965,971,1280,1950
ATCAGTCAACTTCCCCCACTCCCTCCCACAAAGAAA,1010,1400,979,1300
TCATTCTCTGATAAAGGAAGTGGTTACAGCACAATT,2910,822,10200,1270
CTGTTTCCGAGTAAAGTAGGGTGTGTGGGTCACATG,456,872,395,929
GCGGGCGGAAGTGCCGAGGTTGTACCGCGGCGCTGG,2020,–,2260,1200
